mHTT CaM bind: mutant huntingtin-calmodulin interaction inhibitors – biochemical, AlphaScreen, primary screen; 190,000 tested, 3.6% active; inhibition, % at 15 µM; AID 1671202, 2021; AlphaScreen His-mHTT/GST-CaM binding, luminescence
Target sequence (P42858 whole entry, looked up, change not shown): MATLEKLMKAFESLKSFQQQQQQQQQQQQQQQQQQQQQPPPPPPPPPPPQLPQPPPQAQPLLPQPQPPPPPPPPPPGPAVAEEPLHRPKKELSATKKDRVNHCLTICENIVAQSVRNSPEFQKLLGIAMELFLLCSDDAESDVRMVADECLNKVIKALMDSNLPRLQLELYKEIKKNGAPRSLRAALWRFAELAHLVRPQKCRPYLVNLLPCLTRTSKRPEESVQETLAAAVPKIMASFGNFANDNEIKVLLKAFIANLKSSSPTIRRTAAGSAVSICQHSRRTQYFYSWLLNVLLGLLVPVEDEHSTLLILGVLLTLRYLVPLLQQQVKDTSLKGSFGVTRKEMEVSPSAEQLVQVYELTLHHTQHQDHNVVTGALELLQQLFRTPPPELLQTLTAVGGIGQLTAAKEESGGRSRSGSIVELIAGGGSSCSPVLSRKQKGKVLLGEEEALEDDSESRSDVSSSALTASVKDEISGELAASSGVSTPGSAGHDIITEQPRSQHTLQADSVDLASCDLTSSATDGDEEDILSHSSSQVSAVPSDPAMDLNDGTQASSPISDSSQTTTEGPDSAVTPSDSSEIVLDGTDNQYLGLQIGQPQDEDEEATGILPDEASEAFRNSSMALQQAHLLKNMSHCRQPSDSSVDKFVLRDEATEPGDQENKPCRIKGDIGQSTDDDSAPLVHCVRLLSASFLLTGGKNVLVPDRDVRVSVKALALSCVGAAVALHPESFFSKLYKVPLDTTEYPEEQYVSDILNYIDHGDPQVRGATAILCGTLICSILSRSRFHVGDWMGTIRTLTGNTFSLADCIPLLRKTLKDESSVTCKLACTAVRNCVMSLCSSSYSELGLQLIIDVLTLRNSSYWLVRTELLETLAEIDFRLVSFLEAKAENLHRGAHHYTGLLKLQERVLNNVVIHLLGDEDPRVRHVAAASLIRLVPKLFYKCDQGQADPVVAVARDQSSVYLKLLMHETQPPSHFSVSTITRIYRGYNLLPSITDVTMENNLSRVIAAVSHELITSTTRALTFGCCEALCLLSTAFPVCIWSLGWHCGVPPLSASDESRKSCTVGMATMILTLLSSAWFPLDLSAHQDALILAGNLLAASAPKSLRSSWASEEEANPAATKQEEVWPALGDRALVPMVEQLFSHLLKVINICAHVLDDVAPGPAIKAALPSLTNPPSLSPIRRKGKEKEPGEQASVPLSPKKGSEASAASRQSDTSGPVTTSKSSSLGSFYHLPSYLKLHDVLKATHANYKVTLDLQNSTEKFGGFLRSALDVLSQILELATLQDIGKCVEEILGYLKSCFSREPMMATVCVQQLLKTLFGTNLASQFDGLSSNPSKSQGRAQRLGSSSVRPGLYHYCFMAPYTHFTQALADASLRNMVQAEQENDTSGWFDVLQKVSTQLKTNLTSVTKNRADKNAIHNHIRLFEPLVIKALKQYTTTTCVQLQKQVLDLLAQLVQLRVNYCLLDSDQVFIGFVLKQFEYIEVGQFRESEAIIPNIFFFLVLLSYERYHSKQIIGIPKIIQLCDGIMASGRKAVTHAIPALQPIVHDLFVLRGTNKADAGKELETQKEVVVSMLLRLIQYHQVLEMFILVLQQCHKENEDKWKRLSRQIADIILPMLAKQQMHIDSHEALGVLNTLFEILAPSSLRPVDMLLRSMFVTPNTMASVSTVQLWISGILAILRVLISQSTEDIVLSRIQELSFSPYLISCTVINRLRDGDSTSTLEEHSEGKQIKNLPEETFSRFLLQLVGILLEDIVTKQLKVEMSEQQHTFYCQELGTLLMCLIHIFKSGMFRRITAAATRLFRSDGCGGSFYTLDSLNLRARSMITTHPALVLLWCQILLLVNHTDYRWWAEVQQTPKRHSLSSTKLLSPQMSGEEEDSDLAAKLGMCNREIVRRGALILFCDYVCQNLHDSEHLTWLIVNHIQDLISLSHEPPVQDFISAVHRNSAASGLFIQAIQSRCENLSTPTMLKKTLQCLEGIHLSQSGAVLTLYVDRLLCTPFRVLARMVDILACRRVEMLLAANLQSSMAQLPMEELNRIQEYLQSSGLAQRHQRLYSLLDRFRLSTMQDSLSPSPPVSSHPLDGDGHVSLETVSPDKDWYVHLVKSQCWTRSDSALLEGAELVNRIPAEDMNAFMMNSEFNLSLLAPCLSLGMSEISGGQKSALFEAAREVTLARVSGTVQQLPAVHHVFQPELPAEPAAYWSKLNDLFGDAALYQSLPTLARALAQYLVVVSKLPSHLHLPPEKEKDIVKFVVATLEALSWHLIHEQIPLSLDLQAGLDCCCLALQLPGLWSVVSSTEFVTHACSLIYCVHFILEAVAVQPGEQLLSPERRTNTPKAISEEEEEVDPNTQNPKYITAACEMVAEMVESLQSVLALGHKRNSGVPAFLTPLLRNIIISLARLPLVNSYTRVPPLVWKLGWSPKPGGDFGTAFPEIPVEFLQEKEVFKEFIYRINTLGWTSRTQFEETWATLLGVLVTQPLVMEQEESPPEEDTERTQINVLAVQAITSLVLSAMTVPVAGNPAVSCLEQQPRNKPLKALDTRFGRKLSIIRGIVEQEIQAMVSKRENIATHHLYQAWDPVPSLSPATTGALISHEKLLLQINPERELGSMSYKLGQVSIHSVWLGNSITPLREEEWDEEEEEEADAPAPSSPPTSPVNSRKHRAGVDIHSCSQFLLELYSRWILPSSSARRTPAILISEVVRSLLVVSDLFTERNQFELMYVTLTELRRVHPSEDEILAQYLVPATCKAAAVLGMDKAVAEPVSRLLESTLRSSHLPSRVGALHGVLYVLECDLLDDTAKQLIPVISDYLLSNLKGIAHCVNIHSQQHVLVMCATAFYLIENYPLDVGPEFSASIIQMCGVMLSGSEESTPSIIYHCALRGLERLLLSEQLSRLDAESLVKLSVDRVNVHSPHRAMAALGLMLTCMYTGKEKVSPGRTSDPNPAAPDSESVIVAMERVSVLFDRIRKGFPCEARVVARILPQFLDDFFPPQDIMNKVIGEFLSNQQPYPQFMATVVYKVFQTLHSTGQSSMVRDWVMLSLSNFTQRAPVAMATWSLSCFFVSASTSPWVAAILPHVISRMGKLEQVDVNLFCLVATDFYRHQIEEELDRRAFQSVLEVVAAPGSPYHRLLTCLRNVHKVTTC
Pf apPOL block: Pf-apPOL inhibitors, biochemical, fluorescence | Plasmodium falciparum apicoplast DNA polymerase (apPOL) | Recombinant Pf-apPOL, molecular beacon fluorescence, 1.5 h | inhibition, % at 10 µM | 210,000 tested, 0.25% active | AID 1794808, 2022
A number is an active result; 0 = inactive; - = not tested or not shown; ! = repeats disagree. A selection: hits, their analogues and other compounds. The true share with any hit is near 3.5%. Cut-off read from the data, not from the text of the source: active = inhibition above about 50%; inactive = the rest.

SMILES | mHTT CaM bind | Pf apPOL block
Cc1cc(C)cc(C(=O)N2CCCC2COc2ccc(C(=O)N3CCOCC3)cc2)c1 (centres undefined) | 0 | 0
Cc1ccc([C@H]2C[C@@H](n3cc(C4CC4)nn3)[C@H](O)CN2Cc2cccs2)cc1 | 0 | 0
COc1ccc(C(CC(=O)O)CC(=O)O)cc1OC | 0 | 0
NS(=O)(=O)c1cccc(NS(=O)(=O)c2ccccc2)c1 | - | 0
COc1cccc2c1NC(c1ccc(F)cc1)C1CC=CC21 (centres undefined) | 79 | 0
Cc1ccccc1CN1Cc2cccc3c2[C@H](C=CC3)CC1=O | 100 | 0
FC(F)Oc1ccc(/C=C/c2nnc(-c3ccncc3)o2)cc1 | 0 | -
CCOc1ccc(N2CC(c3nnc(NC(=O)Cc4ccccc4C)o3)CC2=O)cc1 (centres undefined) | 0 | 0
Cc1cccc(Nc2nc(-c3ccc(C)c(C)c3)cs2)c1 | 55 | 0
Cc1c(C#N)c2nc3ccccc3n2c(=O)c1=Cc1c(O)n(-c2cc(Cl)cc(Cl)c2)[nH]c1=O | 0 | 0
CN(C)CCCN(C(=O)c1cccc(C(F)(F)F)c1)c1nc2ccc(F)cc2s1 | 55 | 0
CCC(=O)N1N=C(CC)CC1(O)c1ccc(Br)cc1 (centres undefined) | 0 | 0
Cc1cc(O)c(C(c2cccnc2)c2c(O)cc(C)oc2=O)c(=O)o1 | 0 | 0
O=C(CCNc1cccc(F)c1)c1cccc([N+](=O)[O-])c1 | 0 | 0
COc1cc(C2Nc3c(C)cccc3C3C=CCC32)cc(Br)c1OC (centres undefined) | 0 | 0
COc1ccccc1NC(=O)C1CCCN(c2cnn(C)c(=O)c2)C1 (centres undefined) | 0 | 0
O=C(Nc1ccc(F)cc1)O[C@@H]1C[C@H]2C[C@@H]1[C@H]1CCCCN1C2 | 0 | 0
O=C(O)CC1SC(c2ccc3c(c2)OCO3)=NC1=O (centres undefined) | - | 52
CCNC(=O)c1ccc(-c2csc(C3CC3)n2)cc1 | 0 | 0
CCc1ccc(CNC(=O)C(=O)Nc2ccccc2F)cc1 | 0 | 70
CCC(C)NS(=O)(=O)c1ccc2[nH]c3c(c2c1)CCCC3 (centres undefined) | 0 | 0
Cc1ccc(F)c(NC(=O)C2CC(=O)N(c3ccc(Br)cc3)C2)c1 (centres undefined) | 0 | 0
CC(=O)N1CCC2(CC1)N=C(c1ccc3c(c1)OCO3)CC(c1cc(Cl)ccc1O)N2 (centres undefined) | 79.0 | 0
CC(C)C(=O)N1CCCC(COc2cccc(C(=O)N3CCCCC3)c2)C1 (centres undefined) | 0 | 0
NS(=O)(=O)c1ccc2c(c1)C1C=CCC1C(c1ccc([N+](=O)[O-])cc1)N2 (centres undefined) | 92 | 0
SMILES | mHTT CaM bind | Pf apPOL block
O=C1CSC(=O)N1CC(O)Cn1c2ccc(Br)cc2c2cc(Br)ccc21 (centres undefined) | 0 | -
Cc1ccc(C(O)=C2C(=O)C(=O)N(c3ccccc3)C2=S)cc1 | - | 0
CC(C)(C)c1cc(C(=O)O)cc(C(C)(C)C)c1 | 0 | 0
O=C(CSc1n[nH]c(=O)n1-c1cccnc1)c1ccc2c(c1)OCCO2 | - | 0
O=C(NC1CCCC1)c1ccc2ncc3c(=O)n(-c4ccc(Cl)cc4)[nH]c3c2c1 | 86 | 0
COc1ccc(SCC(=O)Nc2nc(-c3cccc([N+](=O)[O-])c3)cs2)cc1 | 0 | 0
COc1ccc(Cl)c2c1NC(c1ccc(F)cc1)C1CC=CC21 (centres undefined) | 50 | 0
Cn1nc(-c2ccccc2)cc1C(=O)N1CCN(S(C)(=O)=O)CC1 | 0 | 0
COc1ccc(O)c(C(=O)CC(=O)c2cccc(C)c2)c1 | 59.3 | 0
Cc1cc(Br)c(NC(=O)COc2ccc(C=O)cc2)cc1C | 0 | 0
Cc1cccc2c1[nH]c1nc(NN)nnc12 | 66.5 | 0
Cc1cccc(NC(c2ccccc2F)c2ccc3ccc(C)nc3c2O)n1 (centres undefined) | 71 | 0
O=C(O)CCC(C(=O)O)N1C(=O)C(=Cc2ccco2)SC1=S (centres undefined) | 0 | 0
Cc1ccc(-c2cc([C@H]3[C@@H]4C=CCC[C@@]4(C)C(=O)N3Cc3ccccc3)ccc2F)cc1 | 0 | 0
CCOC(=O)C1CCN(CC(O)COc2ccc(C34CC5CC(CC(C5)C3)C4)cc2)CC1 (centres undefined) | 0 | 0
COc1ccc(-c2ccc(/C=C/c3cc(C(F)(F)F)[nH]c(=O)n3)o2)c([N+](=O)[O-])c1 | 0 | 0
Cc1cccc2nnc(N3CCCC(C(=O)NC4CCCCCC4)C3)n12 (centres undefined) | 0 | 0
O=[N+]([O-])c1ccc(OCCCCCCOc2ccc([N+](=O)[O-])cc2)cc1 | - | 0
O=C1S/C(=C\c2ccc(F)cc2)C(=O)N1CNc1ccccc1 | 57 | 0
O=[N+]([O-])c1cccc2c1NC(c1ccccc1Br)C1CC=CC21 (centres undefined) | 63 | 0
CC(=O)Nc1nc(-c2ccccc2)c(-c2ccccc2)o1 | 0 | 0
CC(C)(C)n1nc2c(c1-n1cccc1)CN(C(=O)c1ccc(=O)[nH]c1)C2 | 0 | 0
CC(C)C(=O)Nc1cc(C(C)(C)C)nn1-c1ccc(Br)cc1 | 0 | 0
C=C(C)COc1ccc2c(C)c(-c3ccc(OC)cc3OC)c(=O)oc2c1 | 0 | 0
Cc1ccc2ccc(C(Nc3ccccn3)c3cccc(O)c3)c(O)c2n1 (centres undefined) | 76 | 0
SMILES | mHTT CaM bind | Pf apPOL block
Cc1cc(=O)oc(C)c1C(=O)NCCCN(CC(C)C)CC(C)C | 0 | 0
O=C(Nc1cnc(-c2ccc(Cl)cc2)nc1)c1cncc(Br)c1 | 0 | 0
Cc1cc(O)c2c(c1)OC(=Cc1ccccc1F)C2=O | 0 | 0
Cc1ccc(-n2c(SCc3ccccc3)nc3c(c2=O)SCC3)cc1 | 0 | 0
Cc1ccc(C(=O)O)cc1-c1ccc(/C=C/[N+](=O)[O-])o1 | 0 | 0
O=[N+]([O-])c1ccc(S(=O)(=O)N2CCN(c3ncccn3)CC2)cc1 | 0 | 99
Cc1ccc2nc(C)cc(C(N)=O)c2c1 | 0 | 0
COc1ccc(NC(=O)c2ccc(Cl)s2)c2ccccc12 | 0 | 0
O=C(NCc1cnccn1)c1ccc(N2CCNC(c3ccccc3)C2)nc1 (centres undefined) | 0 | 0
O=S(=O)(Nc1nccs1)c1ccc2ccccc2c1 | 0 | -
C=CCc1ccccc1OCC(O)CN1CCN(c2ccc(OC)cc2)CC1 (centres undefined) | 54! | 0
Cc1nnc2cc(N3CCN(Cc4ccc(C(F)(F)F)cc4)CC3)cnn12 | 67 | 0
COc1ccc(C=Nc2c(-c3ccc(O)c(OC)c3)nc3ccccn23)cc1O | 0 | 0
O=C(CCN1CCCCC1)Nc1c(-c2ccccc2)c2cc(Br)ccc2[nH]c1=O | 99 | 0
COc1ccc(C(=O)N2CCN(C(=O)c3ccco3)CC2)cc1 | 0 | 0
COc1ccccc1C1=N/C(=C/c2ccc(Cl)c(Cl)c2)C(=O)O1 | 0 | 0
Cc1cccc(C(=O)NCC2CCCO2)c1 (centres undefined) | 0 | 0
Cc1cc(CNC(=O)Cc2cccs2)c(C)o1 | 0 | 0
Oc1ccc(C2CC3CCC2C3)cc1O (centres undefined) | 53.5 | 0
O=C(c1ccc(Br)cc1)N1CCC(n2c(-c3ccco3)nc3cccnc32)C1 (centres undefined) | 84 | 0

Screening results as filed in PubChem BioAssay.
